PubChem BioAssay (EPA / NIEHS)
Results filed as inconclusive are left out. Where a structure was tested more than once in an assay, its records may differ in their call. Calls of active or inactive are those of the source. How the source made its calls, unless noted: active means hit-call score of the fitted dose curve at least 0.9, where 1 is the maximum; inactive means score below 0.9.

Legend:
[1] = CCTE_Shafer_MEA_acute_cross_correlation_area: CCTE's Neural Acute Assay for Area of Cross Correlation, Shafer Lab (AID 2284024);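 further: area under pooled inter-electrode spike cross-correlation near zero lag as percent change from own baseline; curves fitted for loss of cross-correlation area so actives lower synchrony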
Procedure, shortened: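 Plates equilibrated 20 min at 37 C, then 40 min baseline was recorded, compound was added (0.03-40 uM), and a further 40 min was recorded. Wells needed ≥10 active electrodes (≥5 spikes/min) on exposure day.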

[2] = CCTE_Shafer_MEA_acute_cross_correlation_HWHM: CCTE's Neural Acute Assay for Cross Correlation at Half Width at Half Maximum, Shafer Lab (AID 2284026);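 further: percent change per well from pre-dose baseline in spike cross-correlogram half width; hits are a decrease in cross-correlogram half width relative to DMSO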
Procedure, shortened: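 Rat cortical neuron cultures on microelectrode arrays were equilibrated 20 min at 37 C, recorded 40 min at baseline, then 40 min after compound addition (0.03-40 uM, ≥3 wells). Spikes were detected at 8x rms noise after 300-5000 Hz band-pass filtering.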

[3] = CCTE_Shafer_MEA_acute_synchrony_index: CCTE's Neural Acute Assay for Synchrony, Shafer Lab (AID 2284027);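 further: network synchrony index of spontaneous spiking in primary rat cortical neurons on MEAs; fitted for loss of signal so actives lower synchrony relative to DMSO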
Procedure, shortened: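 Primary rat cortical neurons on 48-well MEAs, dosed at 0.03–40 uM on DIV 13 or 15. Spikes are recorded for 40 min at 37C before and after exposure, and synchrony index (0–1) is expressed as percent change from baseline per well.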

[4] = CCTE_Shafer_MEA_dev_firing_rate_mean: CCTE's Neural Network Formation Assay for Mean Firing Rate, Shafer Lab (AID 2284031);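 on AC50: curve fitted for loss of firing so AC50 reflects decreased mean firing rate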
Procedure, shortened: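 Primary rat cortical neurons on 48-well MEA plates, exposed from plating day 0 with dosing renewed on DIV 5 and 9. Mean well firing rate over active electrodes, recorded days 5, 7, 9, 12, summarised as trapezoidal AUC.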

[5] = CCTE_Shafer_MEA_dev_per_burst_spike_percent: CCTE's Neural Network Formation Assay for Percent of Spikes in a Burst, Shafer Lab (AID 2284032);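 on AC50: fitted as a decrease in burst spike percentage below DMSO baseline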
Procedure, shortened: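 Rat primary cortical neurons on 16-electrode MEA wells, dosed from plating day 0 for 12 days with renewal on DIV 5 and 9; spikes-in-bursts percentage averaged over bursting electrodes, collapsed as AUC across days 5, 7, 9, 12; loss direction versus DMSO.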

[6] = CCTE_Shafer_MEA_dev_burst_rate: CCTE's Neural Network Formation Assay for Burst Rate, Shafer Lab (AID 2284042)
Procedure, shortened: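 Cells plated, treated day 0; recorded DIV 5, 7, 9, 12; fed and re-treated DIV 5, 9. Endpoint: bursts per recording time, active-electrode well mean, trapezoidal AUC, fitted in decreasing direction against DMSO baseline.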

[7] = CCTE_Shafer_MEA_dev_per_burst_interspike_interval: CCTE's Neural Network Formation Assay for Burst Interspike Interval, Shafer Lab (AID 2284044);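 further: mean spike spacing inside bursts as AUC over recordings on days 5 7 9 12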;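 on AC50: potency for a decrease of within-burst interspike interval below DMSO level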
Procedure, shortened: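 Neurons from rat cortex plated onto PEI-coated MEA wells with laminin […] at 1.5 x 10^5 cells/well, then treated from day 0. Media and compound fully replaced on DIV 5 and 9. Extracellular spontaneous firing recorded four times; interspike interval per burst summarised as AUC.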

[8] = CCTE_Shafer_MEA_dev_interburst_interval_mean: CCTE's Neural Network Formation Assay for Mean Interburst Interval, Shafer Lab (AID 2284046);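 further: well-mean interburst interval of bursting electrodes as AUC over four recording days; curve fitted for decrease in interburst interval relative to DMSO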
Procedure, shortened: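 Developing rat cortical networks on 48-well MEAs receive compound from the day of plating. Burst intervals from each active electrode are averaged per well, and AUC over the recording days is fitted in the negative direction against DMSO.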

[9] = CCTE_Shafer_MEA_dev_inter_network_spike_interval_mean: CCTE's Neural Network Formation Assay for Mean Inter-network Spike Interval, Shafer Lab (AID 2284047)
Procedure, shortened: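 Rat cortical cultures, 1.5 x 10^5 cells/well on 48-well MEA plates; continuous exposure days 0–12, medium and compound refreshed DIV 5, 9. Mean time between consecutive network-spike peaks; AUC across DIV 5/7/9/12; DMSO baseline, negative fitting direction.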

[10] = CCTE_Shafer_MEA_dev_network_spike_peak: CCTE's Neural Network Formation Assay for Mean Number of Electrodes in Network Spike, Shafer Lab (AID 2284049);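 on AC50: fitted for loss of signal meaning fewer electrodes in network spikes than DMSO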
Procedure, shortened: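 Continuous 12-day exposure of rat cortical cultures, starting at plating, on MEA plates. Endpoint: electrodes participating in network-spike peaks, AUC across DIV 5–12, DMSO as negative control.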

[11] = CCTE_Shafer_MEA_dev_spike_duration_mean: CCTE's Neural Network Formation Assay for Mean Spike Duration, Shafer Lab (AID 2284051);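 further: mean network spike duration pooled as area under curve over DIV 5 to 12 recordings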;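 on AC50: potency for a decrease in mean network spike duration versus DMSO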
Procedure, shortened: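 Readout is the average length of network spikes, clustered firing across electrodes, summed over DIV 5, 7, 9 and 12 as area under the curve. Neurons from rat cortex developed networks on MEA plates under continuous 12-day exposure.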

[12] = CCTE_Shafer_MEA_dev_network_spike_duration_std: CCTE's Neural Network Formation Assay for Standard Deviation of Network Spike Duration, Shafer Lab (AID 2284052);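 further: area under curve of spike duration SD across recording days 5 to 12; hits are decreases in network spike duration SD versus DMSO vehicle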
Procedure, shortened: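 Read-out is the trapezoidal area-under-the-curve across recordings made on days 5, 7, 9 and 12, fitted in the negative direction against DMSO baseline. Neurons were primary rat cortical cells treated from day 0, with treatment renewed at each feed.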

[13] = CCTE_Shafer_MEA_dev_per_network_spike_spike_number_mean: CCTE's Neural Network Formation Assay for Mean Number of Spikes in a Network Spike, Shafer Lab (AID 2284053);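 on AC50: fitted as decrease in spikes per network spike relative to DMSO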
Procedure, shortened: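 Continuous twelve-day exposure of developing rat cortical networks grown over 16 microelectrodes per well; spontaneous firing is captured at four time points, and the per-network-spike spike number is integrated over development by trapezoidal AUC.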

[14] = CCTE_Shafer_MEA_dev_per_network_spike_spike_percent: CCTE's Neural Network Formation Assay for Percent of Spikes in a Network Spike, Shafer Lab (AID 2284054)
Procedure, shortened: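 Primary rat cortical neurons on 16-electrode MEA wells (PEI-coated, laminin at plating), exposed from day 0 with renewal at DIV 5 and 9; spikes within 0.05 s of network-spike peaks over total spikes, AUC across days 5, 7, 9, 12.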

[15] = target: Estrogen receptor (Homo sapiens) (UniProt P03372); assay: CCTE_Deisenroth_AIME_384WELL_LUC_Active: CCTE's 384-well Estrogen Receptor Transactivation Assay with AIME metabolic competence (ERTA luciferase; metabolism positive), Deisenroth Lab (AID 2284030; active means hit-call score of the fitted dose curve at least 0.9, where 1 is the maximum)
Sequence of Estrogen receptor (Homo sapiens) (P03372 whole entry, looked up): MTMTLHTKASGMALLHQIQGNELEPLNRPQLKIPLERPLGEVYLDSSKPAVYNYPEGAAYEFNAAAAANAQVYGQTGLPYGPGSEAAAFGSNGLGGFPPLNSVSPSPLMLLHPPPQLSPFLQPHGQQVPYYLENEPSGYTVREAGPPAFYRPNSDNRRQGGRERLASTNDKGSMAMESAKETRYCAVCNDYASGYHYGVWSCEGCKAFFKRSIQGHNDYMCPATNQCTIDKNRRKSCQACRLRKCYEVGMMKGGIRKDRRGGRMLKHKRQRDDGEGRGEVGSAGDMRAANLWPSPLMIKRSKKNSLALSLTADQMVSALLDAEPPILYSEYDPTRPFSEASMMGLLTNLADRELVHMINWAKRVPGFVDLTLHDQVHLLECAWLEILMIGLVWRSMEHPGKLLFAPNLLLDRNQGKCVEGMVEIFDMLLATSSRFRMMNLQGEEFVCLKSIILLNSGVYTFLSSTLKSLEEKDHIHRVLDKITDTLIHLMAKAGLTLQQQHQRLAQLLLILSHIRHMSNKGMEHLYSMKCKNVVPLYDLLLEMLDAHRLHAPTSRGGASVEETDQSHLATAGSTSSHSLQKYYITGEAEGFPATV
Procedure, shortened: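 AIME metabolism-positive mode: chemicals 0.002 - 200 uM, 2 h with alginate-bound PB/BNF-induced rat S9 → medium to VM7Luc4E2 ERTA, 24 h → luciferase. Positive fit vs 17beta-estradiol; n=4 typical.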

[16] = CCTE_Deisenroth_AIME_384WELL_CTox_Active: Cytotoxicity Assessment (CTOX) in CCTE's 384-well Estrogen Receptor Transactivation Assay with AIME metabolic competence (metabolism positive), Deisenroth Lab (AID 2284037; active means hit-call score of the fitted dose curve at least 0.9, where 1 is the maximum;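 further: chemicals first conditioned 2 h by alginate-bound induced rat liver S9 before cells; activity means signal loss indicating cell death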)
Procedure, shortened: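 VM7Luc4E2 breast cells received medium pre-incubated 2 h with chemical over alginate microspheres holding induced male Sprague Dawley rat liver S9; viability read 24 h later by protease-substrate fluorescence. Loss of signal, bidirectional fit, 0.002–200 uM.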

[17] = target: Estrogen receptor (Homo sapiens) (UniProt P03372); assay: CCTE_Deisenroth_AIME_384WELL_LUC_Inactive: CCTE's 384-well Estrogen Receptor Transactivation Assay without AIME metabolic competence (ERTA luciferase; metabolism negative), Deisenroth Lab (AID 2284038; active means hit-call score of the fitted dose curve at least 0.9, where 1 is the maximum;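 further: hits raise estrogen receptor luciferase signal so potencies reflect agonists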)
Procedure, shortened: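 Metabolism-negative mode: chemicals (10-point, 0.002–200 uM) held 2 h with alginate-water microspheres, then conditioned medium applied to VM7Luc4E2 cells for 24 h. Luciferase induction referenced to 17beta-estradiol.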

[18] = target: Estrogen receptor (Homo sapiens) (UniProt P03372); assay: CCTE_Deisenroth_AIME_384WELL_LUC_Shift: CCTE's 384-well Estrogen Receptor Transactivation Assay with AIME metabolic competence data shift (ERTA luciferase; difference in metabolism positive and negative), Deisenroth Lab (AID 2284041);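 further: shift is response with S9 minus without S9 so positive means metabolism raised ER signal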
Procedure, shortened: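 Here, parent compounds undergo 2 h phase I metabolism by PB/BNF-induced rat S9 before 24 h transactivation in VM7Luc4E2 cells; the curve models S9-positive minus S9-negative response over a 10-point series.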

[19] = CCTE_Shafer_MEA_dev_active_electrodes_number: CCTE's Neural Network Formation Assay for Number of Active Electrodes, Shafer Lab (AID 2284040; active means hit-call score of the fitted dose curve at least 0.9, where 1 is the maximum;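 on AC50: potency for loss of active electrodes versus DMSO so lower counts are hits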)
Procedure, shortened: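 Primary rat cortical neurons on 16-electrode MEA wells, exposed from day 0 through day 12 with compound renewed at DIV 5 and 9 feeds. Active electrodes (mean firing ≥5 spikes/min) counted at DIV 5, 7, 9, 12; trapezoidal AUC across days, loss-of-signal versus DMSO.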

DIO2 (gene 1734) = assay: CCTE_GLTED_hDIO2: CCTE's human Deiodinase 2 (DIO2) Inhibition Assay, Great Lakes Toxicology and Ecology Division (GLTED) Lab (AID 2284050; active means hit-call score of the fitted dose curve at least 0.9, where 1 is the maximum)
Procedure, shortened: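 Cell-free human DIO2 incubated 3 h with chemical; liberated iodide quantified by Sandell-Kolthoff absorbance. Triplicate plates; loss of signal fitted vs DMSO.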

Measured: AC50

O=C(O)C1C(C(=O)O)C2(Cl)C(Cl)=C(Cl)C1(Cl)C2(Cl)Cl (stereo not drawn)
not listed: [15] | [16] | [17] | [18] | [19] | DIO2 (gene 1734)
inactive: all other assays above

CCCCN(CCCC)N=O
inactive: [15] | [16]
active: [17] 85.5 µM | [18] 77.6 µM

Nc1ccc(Cl)cc1
inactive: [15] | [16] | [17] | [18]

ClC(Cl)(Cl)c1ccccc1
inactive: [1] | [2] | [3]

Cc1ccc(N)cc1N
inactive: [1] | [2] | [3]

[N-]=[N+]=[N-]
inactive: [1] | [2] | [3] | [15] | [17] | [18]

CCCCN(CC)C(=O)SCCC
inactive: [15] | [16] | [17] | [18]

Nc1cc2c3c(c1)C(c1ccccc1)=N[C@@H](NC(=O)c1cccnc1)C(=O)N3CC2
inactive: [15] | [16] | [17]
active: [18] 39.4 µM

Nc1ccc2ccccc2c1
active: [15] 13.8 µM
inactive: [1] | [2] | [3] | [16] | [17] | [18]

c1ccc2c(c1)Nc1ccccc1S2
inactive: [1] | [16] | [18]
active: [2] 36.9 µM | [3] 20 µM | [15] 41.3 µM | [17] 27.7 µM

CC(C)(C)c1ccccc1OP(=O)(Oc1ccccc1)Oc1ccccc1
inactive: [1] | [4] | [5] | [19] | [6] | [7] | [8] | [9] | [10] | [11] | [12] | [13] | [14]
active: [2] 8.14 µM | [3] 6.97 µM | [5] 26.2 µM | [19] 24.3 µM | [10] 22.9 µM | [11] 25.7 µM | [13] 25.4 µM | [14] 15 µM

c1ccc(OP(Oc2ccccc2)Oc2ccccc2)cc1
active: [15] 76.8 µM | [17] 75.4 µM | [18] 60.5 µM
not listed: [1] | [2] | [3] | DIO2 (gene 1734)
inactive: all other assays above

CCOc1ccc(C(C)(C)COCc2cccc(Oc3ccccc3)c2)cc1
inactive: [1] | [2] | [6] | [9] | [12]
active: [3] 28.1 µM | [4] 5.99 µM | [5] 10 µM | [19] 10 µM | [7] 14 µM | [8] 18 µM | [10] 6.54 µM | [11] 4.41 µM | [13] 10 µM | [14] 10 µM

CC1(C)CN=C(NN=C(/C=C/c2ccc(C(F)(F)F)cc2)/C=C/c2ccc(C(F)(F)F)cc2)NC1
active: DIO2 (gene 1734) 18.8 µM

ClC(Cl)c1ccccc1
inactive: [15] | [16] | [17] | [18]
